Data: the supplement of paper PMC6555819

Key:
Assay in all cases: PBM binding z-score (relative to random genomic background probes); higher = stronger binding; sequences stand for … in GC…GCGATTGACAGCGTAGAATGAAGG
[1] = test system: FXR:RXRa (NR concentration 270 nM, RXRa partner concentration 90 nM)
Summary of the method: (§1)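 On custom Agilent 4×180K arrays, double-stranded probes with 34-nt variable regions carried direct-repeat seeds, single-nucleotide variants, half-site ablations or random human genomic background. Ligand-free nuclear receptor dimers were applied for 1 h, and binding was read with antibodies against each partner (one per run). Binding z-scores come from regression-normalized fluorescence, with the random background probes as reference.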

[2] = test system: LXRa:RXRa (NR concentration 270 nM, RXRa partner concentration 90 nM)
Summary of the method: as §1

[3] = test system: LXRa homodimer (NR concentration 270 nM)
Summary of the method: as §1

[4] = test system: LXRb:RXRa (NR concentration 270 nM, RXRa partner concentration 90 nM)
Summary of the method: as §1

[5] = test system: LXRb homodimer (NR concentration 270 nM)
Summary of the method: as §1

[6] = test system: PPARa:RXRa (NR concentration 270 nM, RXRa partner concentration 90 nM)
Summary of the method: as §1

[7] = test system: PPARg:RXRa (NR concentration 180 nM, RXRa partner concentration 90 nM)
Summary of the method: as §1

[8] = test system: PPARg:RXRa 270nM:90nM, anti-RXR (NR concentration 270 nM, RXRa partner concentration 90 nM)
Summary of the method: as §1

[9] = test system: PPARg:RXRa 30nM:10nM, anti-RXR (NR concentration 30 nM, RXRa partner concentration 10 nM)
Summary of the method: as §1

[10] = test system: PPARg:RXRa 90nM:30nM, anti-RXR (NR concentration 90 nM, RXRa partner concentration 30 nM)
Summary of the method: as §1

[11] = test system: PPARg:RXRa DBDmut IVT, anti-RXR (DBD mutation: RXRa K156A/R161A, NR concentration 270 nM, RXRa partner concentration 90 nM)
Summary of the method: as §1

[12] = test system: PPARg:RXRa IVT, anti-PPARg (NR concentration 270 nM, RXRa partner concentration 90 nM)
Summary of the method: as §1

[13] = test system: PPARg DBDmut:RXRa IVT, anti-PPARg (DBD mutation: PPARg1 K132A/R137A, NR concentration 270 nM, RXRa partner concentration 90 nM)
Summary of the method: as §1

[14] = test system: PPARg DBDmut IVT, anti-PPARg (DBD mutation: PPARg1 K132A/R137A, NR concentration 270 nM)
Summary of the method: as §1

[15] = test system: PPARg homodimer (NR concentration 180 nM)
Summary of the method: as §1

[16] = test system: PXR:RXRa (NR concentration 270 nM, RXRa partner concentration 90 nM)
Summary of the method: as §1

[17] = test system: PXR homodimer (NR concentration 270 nM)
Summary of the method: as §1

[18] = test system: RARa:RXR (NR concentration 270 nM, RXRa partner concentration 90 nM)
Summary of the method: as §1

[19] = test system: RARa homodimer (NR concentration 270 nM)
Summary of the method: as §1

[20] = test system: RARb:RXRa (NR concentration 270 nM, RXRa partner concentration 90 nM)
Summary of the method: as §1

Sequence	PBM binding z-score [1]	PBM binding z-score [2]	PBM binding z-score [3]	PBM binding z-score [4]	PBM binding z-score [5]	PBM binding z-score [6]	PBM binding z-score [7]	PBM binding z-score [8]	PBM binding z-score [9]	PBM binding z-score [10]	PBM binding z-score [11]	PBM binding z-score [12]	PBM binding z-score [13]	PBM binding z-score [14]	PBM binding z-score [15]	PBM binding z-score [16]	PBM binding z-score [17]	PBM binding z-score [18]	PBM binding z-score [19]	PBM binding z-score [20]
GCTGCTAGGTCAGGTTAGTCAGCTAACGGGTACG	1.16	0.852	-0.246	0.282	-0.367	1.51	0.774	1.17	-0.493	0.602	2.9	2.42	-0.896	-1.02	0.349	0.128	-0.498	0.677	-0.907	3.29
CCTTCTGGGCCAAAGGTCATTGATTCCAATGCTC	4.88	5.18	4.15	5	1.15	6.61	11.3	10.2	10.6	11.4	5.17	6.5	0.508	0.533	2.95	5.52	1.51	6.29	0.576	4.44
GCTACTAGGTCAACTGATGGTCAGCTAAAGCTCG	4.07	3.11	0.488	2.22	0.314	4.47	7.27	6.19	3.31	5.71	8	8.03	2.65	2.15	2.57	1.75	-0.307	3.07	0.12	4.25
TTACCAAGGTGAGATGAGGTCGTTGATCCAACTC	1.78	1.68	-0.0824	1.1	-0.44	2.03	0.772	1.32	0.775	1.01	1.15	2.16	-0.0123	0.496	0.827	5.21	0.58	2.44	0.0224	1.83
AGTCAACGTTCAGGACGAGGTAACGTAAAGCACG	-0.0969	-0.468	-0.628	-0.496	-0.581	-0.416	0.73	-0.278	-0.327	-0.0729	-0.667	-0.129	-0.279	-0.261	-0.431	-0.527	-0.514	0.104	-0.202	0.548
CGTCCAAGGTCAAGGTCAGTGAGAGAGACTCGAA	7.65	5.63	1.24	4.59	0.615	6.05	6.16	6.13	2.58	4.79	3.51	4.84	1.23	2.41	3.47	4.79	1.08	5.05	1.59	5.69
TCATATAGGTAAAAGGCGAAAGTCGGTGTGGTAA	0.336	0.537	0.094	0.746	-0.359	2.66	4.65	6.15	6.72	7.04	3.92	3.21	0.28	0.103	0.768	0.309	0.159	0.628	0.926	0.164
TCGAGTAGGTCAGTCGGGGCATTCAGCCAACATA	1.39	1.09	-0.271	1.55	-0.625	2.56	2.27	2.87	1.39	2.2	4.8	4.74	0.141	-0.71	1.14	1.71	0.855	1.47	-0.53	3.03
CGTCCAAGGTCATAGGAGGTTAGTGAAGACAGAT	7.23	6.11	2.12	4.77	0.715	5.61	4.92	5	2.04	3.54	2.69	3.67	0.657	-0.0801	3	5.46	2.22	4.61	1.31	5.06
CCTCAAAGTTCAAGGTAACGTAACAGAAAGCAGC	5.83	5.87	3.49	3.83	1.95	4.85	2.87	3.67	0.99	2.22	0.797	0.928	0.66	0.159	3.58	4.18	2.53	3.49	2.16	5.26
TAGCCTAGGTCATGCGGACCAGTATAGTGTCGGC	3.93	3	0.318	1.59	-0.198	3.33	1.99	2.5	0.202	1.38	1.69	2.81	-0.0719	-0.526	0.843	1.31	-0.745	2.2	-0.507	3.65
GCCATTAGTTGAAAGGGCAACCGAATGATTCTCG	0.121	0.648	0.0731	0.887	-0.56	2.25	2.41	4.11	1.8	3.93	0.352	0.947	0.187	-0.306	0.971	0.706	0.067	1.4	-0.15	2.21
CCTTCTGGGCCAAAAAGGTCATTGATGCCGATAA	3.46	4.33	2.97	3.9	0.645	4.48	2.52	3.9	1.16	2.59	3.91	3.68	-0.102	-0.685	3.67	4.74	4.12	5.1	1.14	3.83
CCTACTGGGCCCAAGGTCATTGATTCCAATGCTC	2.45	2.46	1.44	2.53	0.0311	3.65	6.53	6.93	5.33	6.47	-0.0484	3.05	-0.816	-1.27	1.42	3.24	1.78	3.17	0.145	2.79
AGAATGAGGTTATTAAGATAAGGGAATTGCGGTC	1.33	1.59	-0.0371	1.08	-0.0386	2.64	1.47	1.65	0.732	0.962	2.05	2.31	1.03	0.188	0.58	0.886	0.278	1.24	0.541	1.23
TCTATTAGTTGATTAGGGCGACCGAAACAGCGGA	0.395	0.617	0.293	0.356	0.556	0.801	-0.0653	1.73	3.64	2.8	2.11	0.486	0.791	0.554	0.93	0.452	0.338	0.407	1.27	0.629
CCGACTCGGGCATAAGGTTACCATAAGCCAGCCC	0.235	2.34	-0.549	0.615	-1.1	1.14	0.783	1.19	-0.332	0.652	0.661	-0.167	-1.02	-2	0.278	0.0235	-0.204	0.884	-0.315	1.36
ACTCTTAGTTGACTTAGGGCAACCGATACGACGC	0.556	0.443	0.285	0.398	0.941	0.448	0.905	0.0993	0.38	0.299	0.723	0.491	1.1	1.39	0.782	0.578	0.291	0.777	0.704	1.04
TCTTGCAGATCAATAGAGGTTAAGAAAGTGCGCT	0.606	3.34	0.219	2.04	-0.44	1.9	-0.17	1.1	1.84	1.35	0.862	0.37	0.336	-0.0409	-0.12	3.03	0.036	1.91	-0.478	0.805
ACTAGCAGGGCAAGTTTGGGTCACTCAAACAAAG	1.11	0.854	-0.346	1.07	-0.746	1.85	0.29	0.531	-0.392	0.0112	2.04	1.96	-0.127	-0.121	0.449	1.13	-0.488	2.07	-0.817	2.43
CGTCGAAGGTCAAGGTCAGTGAAAGAGACTCGAA	7.03	5.5	0.585	4.59	0.681	6.39	6.6	6.24	2.48	5.24	2.61	4.52	0.183	-0.374	2.78	4.3	0.957	4.46	1.26	5.88
GCTATTAGTTGAAAGGACAACCGAATGATTCTCG	-0.0393	-0.0503	-0.151	-0.41	-0.0299	0.0455	0.857	1.45	0.556	0.958	0.447	-0.166	0.553	0.18	0.735	-0.372	0.0666	-0.189	1.02	1.32
CCTATTAGTTGACCATAAGAGCAACCGAAGCTCG	0.554	0.617	1	0.594	1.16	0.283	0.521	0.101	0.292	-0.0122	0.641	0.0362	0.382	0.759	2.08	0.627	0.992	0.532	2.97	0.667
ATACCAAGGTGATCGTGAGGTCGCTGATACTAAC	1.23	0.653	0.154	0.766	-0.474	1.15	0.701	0.558	-0.172	0.198	0.629	1.43	0.343	0.406	0.832	1.86	0.225	1.66	-0.0146	1.43
CCTTTCGGGTCACTGACAGGTTATAGCATTTGGA	5.71	4.35	0.279	3.33	0.0515	5.09	3.95	4.25	1.43	3.06	3.4	3.43	0.931	0.0693	2.97	3.79	0.121	4.74	0.858	4.04
AATACAGGGTCACTAGGCCAAAGTAGGTACGAAT	6.51	4.99	1.08	4	1.01	6.26	8.6	6.83	4.18	6.09	4.25	6.12	1.52	1.47	2.51	3.27	0.193	4.17	0.959	4.31
ACTATTAGTTTACTTAGGGCAACCGATACGACGC	0.0954	0.173	0.422	0.0496	0.375	0.0302	0.985	0.261	0.394	0.541	0.826	0.924	0.857	1.39	0.166	0.669	1.14	0.64	0.904	1.04
TCGAGTAGGTTACCAATGGGACATTCAGCTTTCT	0.203	1.04	-0.603	0.366	-0.806	0.841	0.563	1.2	1.11	1.08	2.84	2.43	-0.217	0.266	-0.26	0.0751	-0.84	0.149	-0.599	0.695
